Compounds with a hit are over-represented: about 4.2% of the library has one in this group of screens.
Sfp inh = inhibitors of Bacillus subtilis Sfp phosphopantetheinyl transferase; Q9F4F7; Biochemical Sfp PPTase activity, qHTS; Potency, µM, inactives show largest response in the series, negative = inhibition, hits mostly inhibitors; 3.5% of 310,000 active;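 further: the enzyme is Sfp with the accession as filed and its product quenches rhodamine fluorescence; 0% = enzyme reaction without inhibitor and -100% = no enzyme wells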
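Reaction rates are the 30-min fluorescence difference (ex 525, em 598 nm) in wells containing 15 nM Sfp, 5 uM rhodamine-CoA and 12.5 uM BHQ-2-YbbR at pH 7.6 with 10 mM MgCl2.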
ALOX12 inh = blocks human arachidonate 12S-lipoxygenase | 1.1% of 580,000 active | P18054 | Potency, µM (doses to about 108 µM), inactives show top-dose activity change, negative = inhibition, usual class: inhibitors | purified 12hLO, xylenol orange hydroperoxide absorbance
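Purified human 12hLO at 150 nM in 25 mM Hepes, 0.01% Triton X-100, pH 7.0, preincubated 15 min at room temperature with compound. Reaction started with 40 uM arachidonic acid, 30 min at room temperature. Hydroperoxide measured by Fe-xylenol orange, 573/405 nm absorbance ratio.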
VDR inhibitor = blocks the human vitamin D receptor; 0.93% of 400,000 active; Potency, µM, inactives show max response, negative = inhibition, most hits filed as inhibitors; VDR-SRC2-3 peptide fluorescence polarization, 2 h
Target sequence (P11473 whole entry, looked up): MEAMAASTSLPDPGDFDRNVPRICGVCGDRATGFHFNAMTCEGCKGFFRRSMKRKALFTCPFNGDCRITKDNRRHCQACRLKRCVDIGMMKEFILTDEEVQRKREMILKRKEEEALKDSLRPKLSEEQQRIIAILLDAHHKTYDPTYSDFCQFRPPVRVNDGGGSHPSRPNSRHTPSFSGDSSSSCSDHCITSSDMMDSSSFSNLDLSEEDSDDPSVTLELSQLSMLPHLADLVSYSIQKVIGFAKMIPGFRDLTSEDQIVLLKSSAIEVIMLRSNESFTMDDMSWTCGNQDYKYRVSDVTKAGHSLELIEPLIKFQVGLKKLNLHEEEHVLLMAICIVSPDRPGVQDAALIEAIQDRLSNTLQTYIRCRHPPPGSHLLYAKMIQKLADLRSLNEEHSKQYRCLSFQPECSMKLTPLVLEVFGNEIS
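FP read-out; VDR + SRC2-3 coactivator peptide; 23 nl compound by pintool; 2 h RT incubation; reagents held at 4 deg C, protected from light.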
PLK1 PBD inh = inhibitors of human PLK1 polo-box domain binding. P53350. Plk1 PBD binding of FITC phosphopeptide, fluorescence polarization. Potency, µM, inactives show max response, negative = inhibition, usual class: inhibitors. 2.8% of 360,000 active. AID 720504; further: series mostly up to about 57 µM; nearly all actives have a fitted effect of over 65% in size
The depositor's hits bear a star; ? = inconclusive; nt = not tested or not shown; [ ] = another dose, or the depositor's remark. The call rests on the fitted dose curve; in most records, active means well fitted curve in the direction sought with a large enough effect; inconclusive means small, poorly fitted or top-dose-only effect, or another doubt; inactive means no such curve, though single readings can be large; an effect the other way counts as inactive or inconclusive. Unless noted, on the % scale 0 is the no-effect control and ±100 the full control effect; potency means the concentration at half of the fitted maximal effect.

SMILES	Sfp inh	ALOX12 inh	VDR inhibitor	PLK1 PBD inh
CN(NS(=O)(=O)c1ccc([N+](=O)[O-])cc1)c1ccccc1	nt	?	nt	3µM*
Cc1ccc(C(=O)/C=C/c2cc(Br)c(O)c(Br)c2)cc1	nt	28µM*	nt	nt
O=C(/C=C/c1ccccc1)OCCCCN=C1NS(=O)(=O)c2ccccc21	5%	-5%	-1%	27µM*
COc1ccccc1CNC(=O)c1ccccc1	nt	-6%	nt	nt
CC(C)c1ccc(O)c(NC(=S)NC(=O)c2ccc3c(c2)OCO3)c1	-22%	13µM*	-8%	-14%
CCc1nn(C)c(-c2n[nH]c(=S)n2N)c1Cl	45µM*	?	-9%	-4%
O=C(COC(=O)Cn1nnc2ccccc21)Nc1ccccc1Br	-7%	-15%	?	30µM*
CN1CCc2c(sc3c2c(=O)n(-c2cccc(Cl)c2)c(=O)n3CCN2CCCCC2)C1	nt	-19%	nt	nt
COC(=O)c1ccc(OCCCCN2CC(C)OC(C)C2)cc1 (centres undefined)	56µM*	?	6%	-17%
COCc1cc(Sc2ccc(Cl)cc2)nc(C)n1	17%	2%	-2%	0%
Nn1cnnc1N/N=C/c1ccc(Cl)c([N+](=O)[O-])c1	?	-2%	?	-22%
CNC(=S)Nc1ccc(N2CCCC2)c(S(=O)(=O)Nc2ccc(OC)cc2)c1	nt	-14%	-7%	?
COCCOc1ccc(C(F)(F)F)cc1Nc1nc2ccccc2o1	-10%	0%	?	6.7µM*
CC(C)CC1(C(=O)NCC2CC2)C=CCN1C(=O)c1ccccc1 (centres undefined)	-27%	nt	nt	nt
Cc1cccc(/C=N/Nc2ccc(Cl)c(Cl)c2)c1	nt	5.6µM*	nt	nt
COc1ccc(C(=O)/C=C2\Sc3ccccc3N2C)cc1	0%	-14%	3%	?
CC(C)c1nnc(NC(=O)C2CCCN2C(=O)Nc2ccccc2)s1 (centres undefined)	3%	-5%	-8%	4%
Cc1ccc(-n2c(=O)[nH]c3c(C(N)=O)nc(-c4ccc(C)o4)nc32)cc1	45µM*	?	8%	-13%
CCN(CC)CCN(C(=O)c1ccc(S(=O)(=O)N2CCCCC2)cc1)c1nc2cc3c(cc2s1)OCO3	7%	nt	-7%	2%
CN1CCN(C(=O)C2=C[C@@H](c3ccccc3)C[C@@H](OCCCCO)O2)CC1	-7%	1%	-3%	-15%
CCNC(=O)Oc1ccc[nH]c1=O	25µM*	?	-36%	?
COC(=O)Cc1[nH]n(-c2nc3ccccc3s2)c(=O)c1C(C)=Nc1ccc(C)cc1	56µM*	?	1%	1%
CCC(=O)OC1(C)C(=O)C=C2C=C(c3ccsc3)OC=C2C1=O (centres undefined)	?	nt	?	27µM*
O=C(CSc1ccccn1)N1CCOCC1	4%	-21%	-16%	-15%
S=c1[nH]nc(-c2cccc(Cl)c2)n1/N=C/c1ccco1	50µM*	nt	-15%	-21%
SMILES	Sfp inh	ALOX12 inh	VDR inhibitor	PLK1 PBD inh
Cc1noc(C)c1C(=O)N1CCC[C@@]2(CCN(c3cccc(-c4ccccc4)c3)C2)C1	2%	?	40µM*	nt
COc1ccc(N2CCN(CC(O)COc3ccc(C)c(C)c3)CC2)cc1 (centres undefined)	-1%	?	7%	1%
Cc1sc2ncnc(Nc3ccccc3)c2c1C	8%	0%	-11%	27µM*
C#CCOCCOCCOCCNc1nc(N2CCN(C(=O)[C@H]([C@@H](C)CC)n3cc([C@@H](N)CC(C)C)nn3)CC2)nc(N2CCN(C(=O)[C@H](Cc3cc4ccccc4[nH]3)n3cc([C@@H](N)CC(C)C)nn3)CC2)n1	-9%	nt	nt	nt
O=[N+]([O-])c1ccc(Nc2cccc(F)c2)nc1	16%	?	-6%	0%
Cc1ccccc1NC(=O)Cn1nnc(C(=O)NCc2ccco2)c1N	4%	2%	-25%	27µM*
CCCC1=NN(c2ccc([N+](=O)[O-])cc2)C(=O)/C1=C\N(C)C	5%	45µM*	?	-1%
O=C(CNc1ccc(Cl)cc1)c1ccc(Br)cc1	7%	-33%	-6%	-5%
CN(C)c1ccc(C(=S)NC2CCCCC2)cc1	20µM*	?	?	13µM*
COc1ccc(OC)c(NC(=O)c2ccc3c(=O)n4c(nc3c2)CCCCCC4)c1	nt	12%	nt	nt
CSc1ccccc1NC(=O)CN(C)CC(=O)NCc1ccccc1	-1%	12%	1%	5%
Cc1ccc(C(=O)Nc2ccc(CN3CCS(=O)(=O)CC3)cc2)cc1C	14%	?	4%	1%

Bioassay records from PubChem BioAssay.
